Data from PubChem BioAssay (NCI).
Values joined by “and” are separate entries in the source; they are usually repeats but may differ in a detail not shown here. Equal entries are not always repeated. Compounds without any hit were thinned out: in the full panel of roughly 83,000, 20% have a hit.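 Method: cells in 96-well plates; compound added at one concentration; 48 h incubation; percent growth measured; values under 10 scored active.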 Active and inactive are the calls of the source.

Assays:
Assay in all cases: NCI-60 one-dose screen, 48 h (100 = growth as untreated, 0 = no growth, -100 = all killed)
Conditions in all cases: 10 µM unless noted
HCT-15 colon = test system: HCT-15 colon
HT29 colon = test system: HT29 colon
SNB-75 CNS = test system: SNB-75 CNS
SNB-19 CNS = test system: SNB-19 CNS
U251 CNS = test system: U251 CNS
PC-3 prostate = test system: PC-3 prostate
SK-MEL-5 melanoma = test system: SK-MEL-5 melanoma
UACC-62 melanoma = test system: UACC-62 melanoma
LOX IMVI melanoma = test system: LOX IMVI melanoma
SK-MEL-28 melanoma = test system: SK-MEL-28 melanoma

Measured: growth

Cc1ccc(C(=O)N(CCCN)[C@@H](c2nc3cc(Cl)ccc3c(=O)n2Cc2ccccc2)C(C)C)cc1
inactive: PC-3 prostate 16.4%
active: HCT-15 colon -50% | HT29 colon 0.611% | SNB-75 CNS -18.7% | SNB-19 CNS 5.11% | U251 CNS -65% | SK-MEL-5 melanoma -94.2% | UACC-62 melanoma -79.6% | LOX IMVI melanoma -90% | SK-MEL-28 melanoma -31%

O=C(/C=C/c1cccs1)Nc1ncc(Cc2ccc(Cl)c(Cl)c2)s1
inactive: HCT-15 colon 28.9% | HT29 colon 24.2% | SNB-75 CNS 64% | SNB-19 CNS 71.1% | U251 CNS 59% | PC-3 prostate 77.6% | SK-MEL-5 melanoma 41.6% | UACC-62 melanoma 17.6% | LOX IMVI melanoma 23.3% | SK-MEL-28 melanoma 63.6%

C=C1C(=O)O[C@H]2[C@H]1CC/C(COC(=O)NCCCCNC(=O)OC/C1=C/CC[C@@]3(C)O[C@H]3[C@H]3OC(=O)C(=C)[C@@H]3CC1)=C\CC[C@@]1(C)O[C@@H]21
active: HT29 colon 5.38% | UACC-62 melanoma -20.8% | LOX IMVI melanoma -22.5% | SK-MEL-28 melanoma -10.1%
inactive: HCT-15 colon 81.6% | SNB-75 CNS 49.5% | SNB-19 CNS 90.9% | U251 CNS 73.6% | PC-3 prostate 67.7% | SK-MEL-5 melanoma 76.8%

CC1(C)C(N)=Nc2cc(OCCCCN3Cc4ccccc4C3)c(OCC3CC3)cc21
inactive: HCT-15 colon 36.2% | HT29 colon 27.6% | SNB-75 CNS 78.9% | SNB-19 CNS 81.9% | U251 CNS 56.3% | PC-3 prostate 98.5% | SK-MEL-5 melanoma 57.7% | UACC-62 melanoma 82.7% | LOX IMVI melanoma 26.4% | SK-MEL-28 melanoma 54.4%

CCN(CC)CC(=O)Nc1ccc2ncnc(Nc3ccc(Oc4cccc(F)c4)c(Cl)c3)c2c1
active: LOX IMVI melanoma -42%
inactive: HCT-15 colon 17.6% | HT29 colon 14.4% | SNB-75 CNS 66.4% | SNB-19 CNS 72.2% | U251 CNS 45.2% | PC-3 prostate 44.7% | SK-MEL-5 melanoma 58.4% | UACC-62 melanoma 86.9% | SK-MEL-28 melanoma 81.3%

CS(=O)(=O)Nc1cc(-c2ccc3ncnc(Nc4ccc(F)c(Cl)c4)c3c2)cnc1Cl
active: HCT-15 colon 8.37% | HT29 colon 9.63% | SNB-75 CNS -15.9% | U251 CNS 3.05% | PC-3 prostate -7.94% | SK-MEL-5 melanoma -93.5% | UACC-62 melanoma -8.21% | LOX IMVI melanoma -23.8%
inactive: SNB-19 CNS 20.1% | SK-MEL-28 melanoma 14.8%

C#Cc1cc(C(=O)Nc2ccc(CN3CCN(C)CC3)c(C(F)(F)F)c2)ccc1C
inactive: HCT-15 colon 26.3% | SNB-75 CNS 76.3% | SNB-19 CNS 94.9% | U251 CNS 56% | PC-3 prostate 61.5% | SK-MEL-5 melanoma 15.6% | UACC-62 melanoma 40.2% | LOX IMVI melanoma 31.1% | SK-MEL-28 melanoma 18.8%
active: HT29 colon 5.65%

CCOC(=O)c1ccc(Nc2ncnc3c2cnn3-c2cccc(F)c2)cc1
inactive: HCT-15 colon 102% | HT29 colon 103% | SNB-75 CNS 82.1% | SNB-19 CNS 96.9% | U251 CNS 98% | PC-3 prostate 97.3% | SK-MEL-5 melanoma 101% | UACC-62 melanoma 92.6% | LOX IMVI melanoma 93.2% | SK-MEL-28 melanoma 110%

Cn1cc(-c2csc(-c3c[nH]c4ccc(F)cc34)n2)c2cnccc21
active: HCT-15 colon -69.7% | HT29 colon -52.6% | SNB-75 CNS -89.1% | U251 CNS -74.6% | SK-MEL-5 melanoma -97% | UACC-62 melanoma -78.5% | LOX IMVI melanoma -90.4% | SK-MEL-28 melanoma -95.9%
inactive: SNB-19 CNS 14.3% | PC-3 prostate 20.5%

ON=C1CCCCCCCC1
inactive: HCT-15 colon 105% | HT29 colon 104% and 110% | SNB-75 CNS 101% and 80.7% | SNB-19 CNS 106% and 104% | U251 CNS 107% and 110% | PC-3 prostate 95.3% and 104% | SK-MEL-5 melanoma 106% | UACC-62 melanoma 103% and 110% | LOX IMVI melanoma 95.4% and 102% | SK-MEL-28 melanoma 105% and 113%

CC[C@@H]1NC(=O)[C@H]([C@H](O)[C@H](C)C/C=C/c2ccc(CN3C(=O)C(C)=C(C)C3=O)cc2)N(C)C(=O)[C@H](C(C)C)N(C)C(=O)[C@H](CC(C)C)N(C)C(=O)[C@H](CC(C)C)N(C)C(=O)[C@@H](C)NC(=O)[C@H](C)NC(=O)[C@H](CC(C)C)N(C)C(=O)[C@H](C(C)C)NC(=O)[C@H](CC(C)C)N(C)C(=O)CN(C)C1=O
inactive: HCT-15 colon 67.8% | HT29 colon 64.9% | SNB-75 CNS 72.8% | SNB-19 CNS 76.1% | U251 CNS 71.2% | PC-3 prostate 39.8% | SK-MEL-5 melanoma 60.5% | UACC-62 melanoma 73.3% | LOX IMVI melanoma 68.6% | SK-MEL-28 melanoma 82.3%

COC1=CC(c2ccc[nH]2)=N/C1=C\c1[nH]c(C)c(C(=O)Oc2ccccc2)c1C
inactive: SNB-19 CNS 20.9% | PC-3 prostate 17.6%
active: HCT-15 colon -35.1% | HT29 colon -15.7% | SNB-75 CNS -16.6% | U251 CNS -16.5% | SK-MEL-5 melanoma -99.9% | UACC-62 melanoma -62.8% | LOX IMVI melanoma -86.1% | SK-MEL-28 melanoma -77.9%

Clc1cccc(Nc2ncnc3ccc(-c4cncc(-n5cnnn5)c4)cc23)c1
inactive: HCT-15 colon 70.2% | HT29 colon 74% | SNB-75 CNS 59.9% | SNB-19 CNS 79.5% | U251 CNS 76.1% | PC-3 prostate 42.9% | SK-MEL-5 melanoma 65.8% | UACC-62 melanoma 85.3% | LOX IMVI melanoma 70.3% | SK-MEL-28 melanoma 97.3%

CCC(=O)Oc1cc(Cl)c(Cl)cc1Cl
inactive: HCT-15 colon 103% | HT29 colon 103% | SNB-75 CNS 89.6% | SNB-19 CNS 113% | U251 CNS 98.1% | PC-3 prostate 96.4% | SK-MEL-5 melanoma 105% | UACC-62 melanoma 108% | LOX IMVI melanoma 105% | SK-MEL-28 melanoma 104%

O=C1c2cccc3cccc(c23)C(=O)N1N1C(=O)c2cccc3c(N4CCNCC4)ccc(c23)C1=O
inactive: HCT-15 colon 50.6% | HT29 colon 87.3% | SNB-75 CNS 92.2% | SNB-19 CNS 88.5% | U251 CNS 86.3% | PC-3 prostate 85.1% | SK-MEL-5 melanoma 92.8% | UACC-62 melanoma 95.7% | LOX IMVI melanoma 86.5% | SK-MEL-28 melanoma 109%

O=C(/C=C\c1ccc(Cl)c(Cl)c1)c1ccccc1
inactive: HCT-15 colon 65.6% and 100% | HT29 colon 37.5% and 88.8% | SNB-75 CNS 98.5% and 99.9% | SNB-19 CNS 86.9% and 98.4% | U251 CNS 85.3% | PC-3 prostate 98.8% and 87.6% | SK-MEL-5 melanoma 97.2% and 101% | UACC-62 melanoma 91.7% and 95.9% | LOX IMVI melanoma 10.8% and 91.5% | SK-MEL-28 melanoma 102% and 108%

COc1ccc(CN2CCc3c(Cl)nc(N)nc3C2=O)c(OC)c1
active: HCT-15 colon -36.7% [100 µM] | HT29 colon -4.88% [100 µM] | SNB-75 CNS 4.5% [100 µM] | U251 CNS 4.76% [100 µM] | SK-MEL-5 melanoma -55.7% [100 µM] | UACC-62 melanoma -24.5% [100 µM] | LOX IMVI melanoma -29.7% [100 µM] | SK-MEL-28 melanoma -56.1% [100 µM]
inactive: SNB-19 CNS 33.9% [100 µM] | PC-3 prostate 12% [100 µM]

C/C=C(/C)C(=O)O[C@@H]1CC(C)(C)CC2C34OC(=O)[C@@]21CC[C@@]3(C)[C@]1(C)CCC2C(C)(C)C(=O)CC[C@]2(C)C1C[C@@H]4Cl (stereo not given in full)
inactive: HCT-15 colon 99.3% | HT29 colon 98% | SNB-75 CNS 76% | SNB-19 CNS 92% | U251 CNS 92.1% | PC-3 prostate 80.4% | SK-MEL-5 melanoma 98.4% | UACC-62 melanoma 85.3% | LOX IMVI melanoma 94.1% | SK-MEL-28 melanoma 102%

Nc1ncnc2c1C(c1ccc([N+](=O)[O-])cc1)c1sc3c(F)cccc3c1O2 (stereo not given)
inactive: HCT-15 colon 102% | HT29 colon 112% | SNB-75 CNS 97% | SNB-19 CNS 102% | U251 CNS 92.4% | PC-3 prostate 91.6% | SK-MEL-5 melanoma 98.4% | UACC-62 melanoma 81% | LOX IMVI melanoma 84.2% | SK-MEL-28 melanoma 106%

COc1cc(/C=C2\CCC/C(=C\c3cc(CN4CCCC4)c(O)c(OC)c3)C2=O)cc(CN2CCCC2)c1O
active: HT29 colon -46.2% | LOX IMVI melanoma 9.9%
inactive: HCT-15 colon 16.3% | SNB-75 CNS 20.3% | SNB-19 CNS 44.7% | U251 CNS 25.3% | PC-3 prostate 31.2% | SK-MEL-5 melanoma 71.1% | UACC-62 melanoma 88.6% | SK-MEL-28 melanoma 92.2%

COCCn1cc(-c2nc(-c3cn(CCOC)c4ncccc34)cs2)c2ccccc21
inactive: HCT-15 colon 18.1% | HT29 colon 89.5% | SNB-75 CNS 64.6% | SNB-19 CNS 71.1% | U251 CNS 72.8% | PC-3 prostate 73.1% | UACC-62 melanoma 87.1% | LOX IMVI melanoma 86.1% | SK-MEL-28 melanoma 105%
active: SK-MEL-5 melanoma 7.97%
